# Where a name gives a salt, the structure may show the parent alone.
# Legend:
# Conditions in all cases: compound concentration in added solution (µM; 5 µl added to 20 µl cells): 10; 18 h
# A431 [1] = assay: LBPA endosome anti-LBPA integrated intensity (sum per cell), Z-score; higher = more LBPA staining
# Summary of the method: (§1)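 HeLa MZ or A431 cells (3,500/well in 20 µl) were seeded onto 5 µl of 10 µM compound solution in duplicate 384-well imaging plates, incubated 18 h, then fixed in 4% PFA. Cells were stained with 6C4 anti-LBPA antibody, filipin, propidium iodide and CellTracker green, and four 20× images were taken per well. MetaXpress segmentation gave per-cell integrated LBPA or filipin intensity, either whole-cell or within LBPA endosomes. Values are Z-scores normalised in AcuityXpress.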
# HeLa MZ [2] = assay: as above
# Summary of the method: as §1
# A431 [3] = assay: whole-cell filipin (free cholesterol) integrated intensity, Z-score; higher = more cholesterol staining
# Summary of the method: as §1
# HeLa MZ [4] = assay: as above
# Summary of the method: as §1
# A431 [5] = assay: filipin (cholesterol) integrated intensity within LBPA endosomes, Z-score; higher = more cholesterol in LBPA endosomes
# Summary of the method: as §1
# HeLa MZ [6] = assay: as above
# Summary of the method: as §1
Structure (SMILES),LBPA endosome anti-LBPA integrated intensity (z-score) (A431 [1]),LBPA endosome anti-LBPA integrated intensity (z-score) (HeLa MZ [2]),whole-cell filipin (z-score) (A431 [3]),whole-cell filipin (z-score) (HeLa MZ [4]),filipin (z-score) (A431 [5]),filipin (z-score) (HeLa MZ [6])
Cc1noc(NS(=O)(=O)c2ccc(N)cc2)c1C [Sulfisoxazole],-0.641,-0.742,-0.79,-0.499,-0.574,-0.486
Cc1cnc(NC(=O)C2=C(O)c3ccccc3S(=O)(=O)N2C)s1 [Meloxicam],-0.49,0.298,-0.567,-0.195,-0.477,-0.459
O=c1cc(-c2ccc(O)c(O)c2)oc2cc(O)cc(O)c12 [Luteolin],-0.401,0.459,-0.523,-0.0366,-0.468,-0.425
O=C(N[C@H](CO)[C@H](O)c1ccc([N+](=O)[O-])cc1)C(Cl)Cl [Chloramphenicol],-0.509,-0.731,-0.952,-1.01,-0.558,-0.762
"C[C@@]1(O)CCOC(=O)C1 [Mevalonic-D, L acid lactone]",-0.324,-0.057,-0.441,0.0668,-0.408,-0.457
CC(C)C(=O)c1c(C(C)C)nn2ccccc12 [Ibudilast],-0.434,-0.686,0.153,-0.112,-0.402,-0.704
CN1C(C(=O)Nc2ccccn2)=C(O)c2sccc2S1(=O)=O [Tenoxicam],-0.541,-0.303,-0.432,-0.0776,-0.522,-0.391
CCN1CCCC1CNC(=O)c1cc(S(=O)(=O)CC)c(N)cc1OC (stereo unspecified) [Amisulpride],-0.554,-0.244,-0.77,-0.754,-0.543,-0.453
CCCC1O[C@@H]2C[C@H]3[C@@H]4CCC5=CC(=O)C=C[C@]5(C)[C@H]4[C@@H](O)C[C@]3(C)[C@]2(C(=O)CO)O1 (stereo partly specified) [Budesonide],-0.313,-0.695,0.452,0.254,-0.143,0.318
Cc1ccc(S(=O)(=O)NC(=O)NN2CC3CCCC3C2)cc1 (stereo unspecified) [Gliclazide],-0.621,-1.17,-0.806,-0.679,-0.555,-0.64
COc1cc(NS(=O)(=O)c2ccc(N)cc2)nc(OC)n1 [Sulfadimethoxine],-0.522,-0.857,-0.62,0.132,-0.482,-0.404
Cc1cccc(Nc2ccncc2S(=O)(=O)NC(=O)NC(C)C)c1 [Torsemide],-0.347,-0.115,0.00281,0.228,-0.452,-0.394
COc1cc(NC(C)CCCN)c2ncccc2c1 (stereo unspecified) [Primaquine diphosphate],-0.0886,0.528,-0.291,-0.377,-0.187,0.116
CC1(C)[C@@H](OC(=O)CCC(=O)O)CC[C@]2(C)[C@H]3C(=O)C=C4[C@@H]5C[C@@](C)(C(=O)O)CC[C@]5(C)CC[C@@]4(C)[C@]3(C)CC[C@@H]12 [Carbenoxolone disodium salt],-0.362,0.399,-0.0877,0.214,-0.408,-0.356
CNCCC=C1c2ccccc2CCc2ccccc21 [Nortriptyline hydrochloride],3.79,1.4,1.95,1.82,3.53,3.69
COc1ccc(C(=O)NCc2cccnc2)cc1C(=O)NCc1cccnc1 [Picotamide monohydrate],-0.303,-0.286,-0.472,-0.0549,-0.457,-0.612
Nc1nc2ccc(OC(F)(F)F)cc2s1 [Riluzole hydrochloride],-0.418,-0.758,-0.48,-0.459,-0.501,-0.474
CNC(=O)c1c(I)c(C(=O)NCC(=O)Nc2c(I)c(C(=O)O)c(I)c(C(=O)NCCO)c2I)c(I)c(N(C)C(C)=O)c1I [Ioxaglic acid],-0.421,-0.394,-0.282,-0.455,-0.384,-0.571
CC(N)C12CC3CC(CC(C3)C1)C2 (stereo unspecified) [Rimantadine Hydrochloride],-0.677,-0.134,-0.496,0.106,-0.59,-0.56
CC1=C(C(=O)O)N2C(=O)[C@@H](NC(=O)[C@H](N)c3ccc(O)cc3)[C@H]2SC1 [Cefadroxil],-0.651,-1.02,-0.697,-0.675,-0.507,-0.626
CN(C)CC/C=C1\c2ccccc2CSc2ccccc21 [Dosulepin hydrochloride],1.61,0.828,1.17,0.164,1.82,0.976
Cc1ncc([N+](=O)[O-])n1CC(O)CCl (stereo unspecified) [Ornidazole],-0.468,-0.445,-0.79,-0.699,-0.356,-0.454
C=CCN1CCCC1CNC(=O)c1cc2nn[nH]c2cc1OC (stereo unspecified) [Alizapride HCl],-0.413,0.636,-0.622,-0.69,-0.538,-0.182

Structure (SMILES),LBPA endosome anti-LBPA integrated intensity (z-score) (A431 [1]),LBPA endosome anti-LBPA integrated intensity (z-score) (HeLa MZ [2]),whole-cell filipin (z-score) (A431 [3]),whole-cell filipin (z-score) (HeLa MZ [4]),filipin (z-score) (A431 [5]),filipin (z-score) (HeLa MZ [6])
CN1CCN(C2=Nc3ccccc3Oc3ccc(Cl)cc32)CC1 [Loxapine succinate],0.352,1.12,0.0252,-0.743,0.0734,-0.11
CNCCC(Oc1ccc(C(F)(F)F)cc1)c1ccccc1 (stereo unspecified) [Fluoxetine hydrochloride],2.5,0.902,0.302,-0.115,2.19,1.62
CO[C@H]1/C=C/O[C@@]2(C)Oc3c(C)c(O)c4c(c3C2=O)C2=NC3(CCN(CC(C)C)CC3)NC2=C(NC(=O)/C(C)=C\C=C\[C@H](C)[C@H](O)[C@@H](C)[C@@H](O)[C@@H](C)[C@H](OC(C)=O)[C@@H]1C)C4=O [Rifabutin],-0.125,1.08,0.49,0.136,-0.0844,0.633
O=C1CN(/N=C/c2ccc([N+](=O)[O-])o2)C(=O)N1 [Nitrofurantoin],-0.475,-1.22,-0.354,-0.515,-0.501,-0.575
CCCNC(C)C(=O)Nc1ccccc1C (stereo unspecified) [Prilocaine hydrochloride],-0.398,-0.0706,-0.685,-0.312,-0.467,-0.406
NC(=O)c1cnccn1 [Pyrazinamide],-0.586,-0.505,-0.486,-0.665,-0.578,-0.581
CCCN(CCC)S(=O)(=O)c1ccc(C(=O)O)cc1 [Probenecid],-0.546,-0.569,-0.756,-0.679,-0.526,-0.61
CC(C)NCC(O)COc1ccc(CCOCC2CC2)cc1 (stereo unspecified) [Betaxolol hydrochloride],2.57,2.19,0.139,-0.283,0.614,0.292
CCn1cc(C(=O)O)c(=O)c2cnc(N3CCCC3)nc21 [Piromidic acid],-0.472,-0.684,-0.293,0.123,-0.374,-0.418
CC(C(=O)O)c1ccc2c(c1)[nH]c1ccc(Cl)cc12 (stereo unspecified) [Carprofen],-0.569,-1.21,-0.098,-0.307,-0.398,-0.538
NCCCC[C@H](N[C@@H](CCc1ccccc1)C(=O)O)C(=O)N1CCC[C@H]1C(=O)O [Lisinopril],-0.555,-0.949,-0.886,-0.862,-0.636,-0.71
CC(Oc1ccccc1)C(=O)N[C@@H]1C(=O)N2[C@@H]1SC(C)(C)[C@@H]2C(=O)O (stereo partly specified) [Phenethicillin potassium salt],-0.589,-1.24,-0.612,-0.336,-0.493,-0.525
C=CCc1ccccc1OCC(O)CNC(C)C (stereo unspecified) [Alprenolol hydrochloride],-0.146,-0.138,0.0188,0.141,-0.22,-0.133
Cc1c(C)c2c(c(C)c1O)CCC(C)(C(=O)O)O2 (stereo unspecified) [Trolox],-0.472,0.342,-0.624,0.128,-0.552,-0.401
Cc1c(Nc2ncccc2C(=O)O)cccc1C(F)(F)F [Flunixin meglumine],-0.51,-0.897,-0.493,-0.611,-0.459,-0.549
N=C(N)c1ccc(OCCCCCOc2ccc(C(=N)N)cc2)cc1 [Pentamidine isethionate],-0.319,-1.47,-0.429,-0.57,-0.313,-0.712
COc1cc(N)c(Cl)cc1C(=O)NC1CCN(Cc2ccccc2)CC1 [Clebopride maleate],0.365,2.01,-0.171,0.217,0.0875,0.539
CC(C)(C)NCC(O)COc1cccc2c1CC(O)C(O)C2 (stereo unspecified) [Nadolol],-0.438,0.289,-0.0909,0.44,-0.44,-0.157
NS(=O)(=O)Cc1noc2ccccc12 [Zonisamide],-0.257,0.173,-0.0819,0.0656,-0.385,-0.275
O=C(c1ccc(F)cc1)C1CCN(CCn2c(=O)[nH]c3ccccc3c2=O)CC1 [Ketanserin tartrate hydrate],0.533,0.294,0.959,0.523,0.805,0.808
Cc1cc(C(=O)NNCc2ccccc2)no1 [Isocarboxazid],-0.549,-1.31,-0.396,-0.63,-0.553,-0.513
CC(C)NCC(O)COc1ccc(COCCOC(C)C)cc1 (stereo unspecified) [Bisoprolol fumarate],0.695,0.146,-0.603,0.308,-0.0123,-0.0431
C[C@H](N)[C@H](O)c1cccc(O)c1 [Metaraminol bitartrate],-0.242,-0.0318,-0.347,-0.355,-0.416,-0.505

# — the supplement of paper PMC6607015
